Measurements taken from PubChem BioAssay.
For some of these results: Entries with a potency or affinity are not part of this list. This is one part of the list. Activity calls are given as the source filed them.

Columns and labels:
[1] = target: Inward rectifier potassium channel 2 (Mus musculus) (UniProt P35561); test: mouse Kir2.1 channel blockers, retest, confirmation, cell-based, FluxOR thallium flux, duplicate (AID 2032;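 active = Primary-screen hit whose thallium flux fell at least 3 control SD below untreated wells in both duplicates, with normal baseline fluorescence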); conditions: Kir2.1-expressing cells, FluxOR thallium flux fluorescence, at 10 µM; hits give low values
[2] = nonspecific thallium flux effects in parental HEK293 cells, confirmation, counter-screen for Kir2.1 inhibitor project, cell-based, FluxOR thallium flux, duplicate, single concentration (AID 2105); conditions: FluxOR thallium flux fluorescence, at 10 µM; 0% = unstimulated blank wells
[3] = nonspecific thallium flux increase in parental CHO-K1, confirmation, counter-screen for KCNQ2 potentiator project, cell-based, FluxOR thallium flux, duplicate (AID 2282;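 active = signal rise of at least 3 SD above the untreated control mean, in both duplicate wells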;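 also: counter screen of KCNQ2 potentiator hits so any rise reflects channel-independent effects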); conditions: parental CHO-K1 cells, FluxOR thallium flux fluorescence; at 10 µM; hits give high values; zero = vehicle mean+3SD, 100% = vehicle-minus-blank window
[4] = target: Potassium voltage-gated channel subfamily KQT member 1 (Homo sapiens) (UniProt P51787); test: human KCNQ1 channel potentiation off-target, confirmation, selectivity assay for KCNQ2 potentiator project, cell-based, CHO, FluxOR thallium flux (AID 2283;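 active = fluorescence ratio rise of at least 3 SD of vehicle wells above their mean, in both replicate wells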;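 also: 0% = vehicle mean plus 3 SD and 100% = vehicle minus unstimulated blank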); conditions: CHO KCNQ1 stable, FluxOR thallium flux fluorescence; at 10 µM; hits give high values; beyond 3SD, as % of vehicle-control signal
[5] = target: Potassium voltage-gated channel subfamily KQT member 2 (Rattus norvegicus) (UniProt O88943); test: rat KCNQ2 channel potentiators, confirmation, cell-based, CHO, FluxOR thallium flux, duplicate (AID 2287;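 active = fluorescence ratio rising 3 SD or more over the vehicle control mean in both replicates, plus primary screen hit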;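 also: peak minus minimum thallium fluorescence divided by baseline after K/Tl stimulus; 0% = vehicle mean plus 3 SD and 100% = vehicle minus unstimulated blank difference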); conditions: CHO-KCNQ2 cells, FluxOR thallium flux fluorescence; at 10 µM; hits give high values
[6] = target: Inward rectifier potassium channel 2 (Mus musculus) (UniProt P35561); test: PubChem AID 2345; conditions: HEK293 Kir2.1, FluxOR thallium flux fluorescence; at 10 µM; hits give high values;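 also: 0% = vehicle mean plus 3 SD and 100% = vehicle minus no-stimulus blank window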
[7] = test system: TRPC4 beta (transient receptor potential cation channel C4), mouse; test: activators of mouse TRPC4 channel, confirmation, cell-based, Fluo4 calcium, HEK293 TRPC4beta/mu-opioid, duplicates, 10 µM (AID 2426;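 active = fluorescence ratio normalized to control raised more than 50% in primary screen plus both repeat runs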); conditions: Fluo4 calcium fluorescence, at 10 µM; hits give high values
[8] = test system: transient receptor potential cation channel C4 beta (TRPC4), mouse; test: activators of mouse TRPC4 channel, confirmation, cell-based, second round, Fluo4, HEK293 TRPC4beta/mu-opioid, 1 µM (AID 2461;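 active = primary screen active and over 50% activation in each of two duplicate runs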); conditions: Fluo4 calcium fluorescence, at 1 µM; hits give high values
[9] = test system: TRPC4 (transient receptor potential cation channel C4 beta), mouse; test: positive allosteric modulators of mouse TRPC4, confirmation, cell-based, second round, Fluo-4, HEK293 TRPC4beta/mu-opioid, 1 µM (AID 2554;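 active = primary screen hit whose fluorescence ratio, in both repeats, exceeds the weak agonist control mean by 3 SD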); conditions: DAMGO EC20, Fluo-4 calcium flux, at 1 µM; hits give high values
[10] = test system: TRPC4 beta (transient receptor potential cation channel C4), mouse; test: positive allosteric modulators of mouse TRPC4, confirmation, cell-based, Fluo-4, HEK293 TRPC4beta/mu-opioid (AID 2555;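 active = primary screen hit whose calcium fluorescence ratio, in both repeats, exceeds the weak agonist control mean by 3 SD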); conditions: DAMGO EC20, Fluo-4 calcium flux, at 10 µM; hits give high values
[11] = target: Short transient receptor potential channel 4 (Mus musculus) (UniProt Q9QUQ5); test: inhibitors of mouse TRPC4 channel, confirmation, cell-based, Fluo4, HEK293 TRPC4beta/mu-opioid (AID 2636;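 active = calcium signal cut by more than 3 SD below the full-agonist control yet still positive, in both repeats and the earlier primary screen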); conditions: DAMGO, Fluo4 calcium flux, at 10 µM; hits give high values
[12] = target: Short transient receptor potential channel 4 (Mus musculus) (UniProt Q9QUQ5); test: inhibitors of mouse TRPC4 channel, confirmation, cell-based, second round, Fluo4, HEK293 TRPC4beta/mu-opioid, 1 µM (AID 2637;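 active = calcium signal ratio cut to more than 3 SD under the fully stimulated control mean yet still positive, in both repeats and the primary screen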;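 as to inhibition: percent of integrated ratio relative to wells lacking test compound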); conditions: Fluo4 calcium flux, DAMGO, at 1 µM; hits give high values
[13] = target: Short transient receptor potential channel 4 (Mus musculus) (UniProt Q9QUQ5); test: mouse TRPC4 channel activators, dose response, cell-based, HEK293 TRPC4/mu-opioid, Fluo-4 calcium (AID 434937;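 active = primary screen activator hit with a dose response curve and TRPC4 channel activation at any tested dose; inactive = no activation, no dose response, or not a primary hit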)
[14] = target: Short transient receptor potential channel 4 (Mus musculus) (UniProt Q9QUQ5); test: TRPC4 positive allosteric modulators, dose response, cell-based, HEK293 TRPC4/mu-opioid, Fluo-4 calcium, EC20 DAMGO (AID 434941;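 active = earlier screen potentiator hit that boosts the TRPC4 ion channel at some dose, with a dose response; inactive = no potentiation, no dose response, or not a prior hit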;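 also: calcium entry triggered by an EC20 dose of DAMGO at the co-expressed mu-opioid receptor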)
[15] = target: Short transient receptor potential channel 4 (Mus musculus) (UniProt Q9QUQ5); test: mouse TRPC4 channel inhibitors, dose response, cell-based, HEK293 TRPC4/mu-opioid, Fluo-4 calcium (AID 434942;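 active = primary screen inhibitor hit that blocks the TRPC4 channel at some tested dose, yielding a dose curve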)
[16] = target: Short transient receptor potential channel 6 (Mus musculus) (UniProt Q61143); test: inhibition of mouse TRPC6 channel, confirmation, selectivity assay for TRPC4 inhibitor project, cell-based, HEK293, membrane potential dye, duplicate (AID 434948;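 active = active in primary screen and both duplicates, each dropping signal beyond three positive-control SD with fluorescence still positive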); conditions: HEK293 TRPC6, membrane potential dye fluorescence, at 10 µM, stimulated with maximal-effect acetylcholine; hits give high values
[17] = target: Short transient receptor potential channel 6 (Mus musculus) (UniProt Q61143); test: activation of mouse TRPC6 channel, confirmation, selectivity assay for TRPC4 activator project, cell-based, HEK293, membrane potential dye, duplicate (AID 434950;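 active = membrane potential signal rise above negative control mean plus 3 SD in both duplicates, also active in the earlier TRPC4 screen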); conditions: HEK293 TRPC6, membrane potential fluorescence, at 10 µM; hits give high values
[18] = target: Short transient receptor potential channel 6 (Mus musculus) (UniProt Q61143); test: TRPC6 potentiation by TRPC4 potentiator hits, confirmation, selectivity assay for TRPC4 potentiator project, HEK293 cells, membrane potential dye, duplicate (AID 434952;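 active = compound raising the membrane signal above positive-control mean plus 3 SD in both repeats, and a primary screen hit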); conditions: HEK293 TRPC6, membrane potential dye fluorescence, at 10 µM, maximal acetylcholine added after compound; hits give high values
[19] = target: Short transient receptor potential channel 4 (Mus musculus) (UniProt Q9QUQ5); test: calcium flux activators in TRPC4/5HT1a cells, counter-screen for TRPC4 activator project, cell-based, second counter screen, HEK293 TRPC4/5HT1a, Fluo-4 (AID 434977;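 active = calcium signal rise above buffer-control mean plus 5 SD in both duplicates, and also a hit in the primary screen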); conditions: Fluo-4 calcium flux, at 10 µM; hits give high values
[20] = calcium flux inhibitors in TRPC4/5HT1a cells, confirmation, counter-screen for TRPC4 inhibitor project, cell-based, second counter screen, HEK293 TRPC4/5HT1a, Fluo-4 (AID 434978;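 active = primary screen active whose calcium signal fell more than 3 SD beyond the full-serotonin control mean in both duplicate plates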;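 as to outcome: serotonin given first at submaximal then at maximal dose after compound preincubation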); conditions: Fluo-4 calcium flux, at 10 µM, serotonin added to trigger calcium flux; hits give high values
[21] = test system: TRPC4 (mouse), co-expressed with 5HT1a in HEK293; test: calcium flux potentiators in TRPC4/5HT1a cells, confirmation, counter-screen for TRPC4 potentiator project, cell-based, second counter screen, HEK293 TRPC4/5HT1a, Fluo-4 (AID 434979;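 active = signal rise over 3 SD above mean of control wells given weak agonist, in both repeats and first screen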); conditions: Fluo-4 calcium flux, at 10 µM, serotonin added at its EC20 dose; hits give high values
[22] = calcium flux activation in mu-opioid HEK293 cells, confirmation, counter-screen for TRPC4 activator project, cell-based, HEK293 mu-opioid receptor line (AID 449723;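 active = hit in primary screen, with calcium signal over 5 SD above buffer well mean in both duplicates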;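 also: counter screen cells carry the mu-opioid receptor alone and lack TRPC4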); conditions: Fluo-4 calcium fluorescence, at 10 µM; hits give high values
[23] = calcium flux enhancement in mu-opioid HEK293 cells, confirmation, counter-screen for TRPC4 allosteric potentiator project, cell-based, HEK293 mu-opioid receptor line (AID 449724;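 active = calcium signal rise more than 3 SD above the low-dose agonist control mean, in both duplicate plates and the primary screen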); conditions: Fluo-4 calcium flux, at 10 µM, compound added before EC20 DAMGO stimulus; hits give high values
[24] = target: Potassium voltage-gated channel subfamily KQT member 2 (Rattus norvegicus) (UniProt O88943); test: potentiators of retigabine-insensitive KCNQ2 W236L, mechanism study for KCNQ2 potentiator project, cell-based, rat KCNQ2 W236L, CHO, automated patch clamp (AID 2558;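 active = current increase at least 3 SD of the untreated controls above them in both duplicate recordings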); conditions: at 25 µM; outcome: automated patch clamp current
[25] = target: Voltage-gated inwardly rectifying potassium channel KCNH2 (Homo sapiens) (UniProt Q12809); test: hERG channel inhibition, counter-screen for Kir2.1 inhibitor project, cell-based, thallium flux (AID 2236; call rule not given here;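 also: host cells are CHO cells stably expressing hERG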); conditions: hERG-expressing cells, at 10 µM; hits give high values
[26] = target: Potassium channel subfamily K member 9 (Homo sapiens) (UniProt Q9NPC2); test: KCNK9 channel inhibition, selectivity assay for Kir2.1 inhibitor project, cell-based (AID 2329; call rule not given here); conditions: KCNK9-expressing cells, ion flux inhibition, at 10 µM; hits give high values
[27] = target: Inward rectifier potassium channel 2 (Mus musculus) (UniProt P35561); test: mouse Kir2.1 channel blockers, Kir2.1 inhibitor project, cell-based, secondary, automated electrophysiology (AID 463252; call rule not given here); conditions: Kir2.1 cells, automated patch-clamp current inhibition, at 25 µM; hits give high values

Chain of Short transient receptor potential channel 6 (Mus musculus) (Q61143 whole entry, looked up): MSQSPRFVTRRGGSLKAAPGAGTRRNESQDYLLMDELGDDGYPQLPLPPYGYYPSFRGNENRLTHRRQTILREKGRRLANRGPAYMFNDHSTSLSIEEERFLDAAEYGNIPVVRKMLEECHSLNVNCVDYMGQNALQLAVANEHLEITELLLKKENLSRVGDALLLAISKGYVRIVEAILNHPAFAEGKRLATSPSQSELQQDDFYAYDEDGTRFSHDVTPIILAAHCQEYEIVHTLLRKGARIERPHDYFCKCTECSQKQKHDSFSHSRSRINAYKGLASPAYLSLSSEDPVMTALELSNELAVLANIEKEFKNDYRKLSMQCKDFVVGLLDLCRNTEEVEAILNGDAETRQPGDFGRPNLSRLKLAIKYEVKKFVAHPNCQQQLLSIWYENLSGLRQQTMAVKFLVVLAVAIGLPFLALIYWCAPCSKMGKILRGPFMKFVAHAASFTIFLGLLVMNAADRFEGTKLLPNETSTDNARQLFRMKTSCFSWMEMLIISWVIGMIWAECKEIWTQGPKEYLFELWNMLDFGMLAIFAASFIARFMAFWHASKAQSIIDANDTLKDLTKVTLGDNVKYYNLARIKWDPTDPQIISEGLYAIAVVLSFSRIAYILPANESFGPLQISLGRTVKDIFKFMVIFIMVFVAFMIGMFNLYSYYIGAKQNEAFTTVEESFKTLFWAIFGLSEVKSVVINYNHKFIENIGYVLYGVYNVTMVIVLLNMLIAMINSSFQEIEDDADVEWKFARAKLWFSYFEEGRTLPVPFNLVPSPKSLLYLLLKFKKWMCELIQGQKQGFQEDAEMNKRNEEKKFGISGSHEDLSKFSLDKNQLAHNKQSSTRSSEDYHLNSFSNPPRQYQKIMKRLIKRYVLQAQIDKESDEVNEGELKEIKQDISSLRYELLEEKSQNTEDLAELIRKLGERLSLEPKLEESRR
Chain of Inward rectifier potassium channel 2 (Mus musculus) (P35561 whole entry, looked up): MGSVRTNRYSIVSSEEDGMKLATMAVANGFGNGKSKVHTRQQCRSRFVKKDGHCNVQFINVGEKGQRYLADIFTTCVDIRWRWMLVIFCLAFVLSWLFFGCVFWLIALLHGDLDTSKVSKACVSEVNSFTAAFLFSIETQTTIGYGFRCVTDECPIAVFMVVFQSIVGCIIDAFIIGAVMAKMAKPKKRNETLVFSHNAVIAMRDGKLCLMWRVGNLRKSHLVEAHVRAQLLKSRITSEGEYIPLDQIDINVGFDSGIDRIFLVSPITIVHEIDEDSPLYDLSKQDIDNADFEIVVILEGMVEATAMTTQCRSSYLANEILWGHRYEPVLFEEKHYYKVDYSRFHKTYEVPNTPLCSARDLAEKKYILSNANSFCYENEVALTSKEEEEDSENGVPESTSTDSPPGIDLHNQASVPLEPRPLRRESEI
Chain of Short transient receptor potential channel 4 (Mus musculus) (Q9QUQ5 whole entry, looked up): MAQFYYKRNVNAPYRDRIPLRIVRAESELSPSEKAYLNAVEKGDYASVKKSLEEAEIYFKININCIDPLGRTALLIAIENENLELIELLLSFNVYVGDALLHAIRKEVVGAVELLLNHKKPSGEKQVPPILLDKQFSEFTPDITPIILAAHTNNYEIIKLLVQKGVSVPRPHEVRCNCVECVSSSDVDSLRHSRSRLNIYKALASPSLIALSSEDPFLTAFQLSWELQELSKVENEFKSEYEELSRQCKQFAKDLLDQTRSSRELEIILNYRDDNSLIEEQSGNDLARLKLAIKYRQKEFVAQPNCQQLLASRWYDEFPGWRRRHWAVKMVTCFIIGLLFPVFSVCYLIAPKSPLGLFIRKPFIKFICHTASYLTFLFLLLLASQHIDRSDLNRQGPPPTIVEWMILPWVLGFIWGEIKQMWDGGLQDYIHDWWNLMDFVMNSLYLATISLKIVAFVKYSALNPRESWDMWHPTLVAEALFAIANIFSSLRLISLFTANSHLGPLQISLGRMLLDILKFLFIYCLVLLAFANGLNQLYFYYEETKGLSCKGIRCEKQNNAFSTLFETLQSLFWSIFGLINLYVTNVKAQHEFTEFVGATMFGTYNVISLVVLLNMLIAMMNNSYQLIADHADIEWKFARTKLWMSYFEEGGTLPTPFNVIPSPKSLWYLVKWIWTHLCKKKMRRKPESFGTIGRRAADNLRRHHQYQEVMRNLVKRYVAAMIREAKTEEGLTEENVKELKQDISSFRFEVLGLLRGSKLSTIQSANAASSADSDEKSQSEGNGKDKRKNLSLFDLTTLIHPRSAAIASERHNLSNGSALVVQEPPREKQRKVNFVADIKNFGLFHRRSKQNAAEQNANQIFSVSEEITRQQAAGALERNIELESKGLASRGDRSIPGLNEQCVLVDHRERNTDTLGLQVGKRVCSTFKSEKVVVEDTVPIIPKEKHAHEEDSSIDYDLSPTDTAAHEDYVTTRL
Chain of Potassium voltage-gated channel subfamily KQT member 1 (Homo sapiens) (P51787 whole entry, looked up): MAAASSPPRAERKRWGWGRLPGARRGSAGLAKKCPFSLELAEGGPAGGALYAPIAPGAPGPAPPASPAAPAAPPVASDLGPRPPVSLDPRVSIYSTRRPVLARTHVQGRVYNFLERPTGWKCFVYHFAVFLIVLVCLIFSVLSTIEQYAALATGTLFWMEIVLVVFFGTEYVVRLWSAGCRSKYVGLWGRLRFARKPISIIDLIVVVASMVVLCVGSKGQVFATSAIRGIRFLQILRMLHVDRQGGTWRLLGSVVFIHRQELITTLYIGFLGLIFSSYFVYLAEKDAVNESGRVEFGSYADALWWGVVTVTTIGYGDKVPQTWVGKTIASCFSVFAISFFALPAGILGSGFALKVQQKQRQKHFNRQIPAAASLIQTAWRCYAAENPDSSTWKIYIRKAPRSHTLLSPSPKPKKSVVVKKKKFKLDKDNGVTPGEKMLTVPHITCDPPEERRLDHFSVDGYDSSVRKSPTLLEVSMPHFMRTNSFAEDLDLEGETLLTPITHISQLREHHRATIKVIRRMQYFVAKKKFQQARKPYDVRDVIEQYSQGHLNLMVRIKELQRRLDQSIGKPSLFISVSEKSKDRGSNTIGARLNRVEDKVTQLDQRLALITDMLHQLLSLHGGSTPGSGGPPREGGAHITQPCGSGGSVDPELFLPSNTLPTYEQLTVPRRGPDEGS
Chain of Voltage-gated inwardly rectifying potassium channel KCNH2 (Homo sapiens) (Q12809 whole entry, looked up): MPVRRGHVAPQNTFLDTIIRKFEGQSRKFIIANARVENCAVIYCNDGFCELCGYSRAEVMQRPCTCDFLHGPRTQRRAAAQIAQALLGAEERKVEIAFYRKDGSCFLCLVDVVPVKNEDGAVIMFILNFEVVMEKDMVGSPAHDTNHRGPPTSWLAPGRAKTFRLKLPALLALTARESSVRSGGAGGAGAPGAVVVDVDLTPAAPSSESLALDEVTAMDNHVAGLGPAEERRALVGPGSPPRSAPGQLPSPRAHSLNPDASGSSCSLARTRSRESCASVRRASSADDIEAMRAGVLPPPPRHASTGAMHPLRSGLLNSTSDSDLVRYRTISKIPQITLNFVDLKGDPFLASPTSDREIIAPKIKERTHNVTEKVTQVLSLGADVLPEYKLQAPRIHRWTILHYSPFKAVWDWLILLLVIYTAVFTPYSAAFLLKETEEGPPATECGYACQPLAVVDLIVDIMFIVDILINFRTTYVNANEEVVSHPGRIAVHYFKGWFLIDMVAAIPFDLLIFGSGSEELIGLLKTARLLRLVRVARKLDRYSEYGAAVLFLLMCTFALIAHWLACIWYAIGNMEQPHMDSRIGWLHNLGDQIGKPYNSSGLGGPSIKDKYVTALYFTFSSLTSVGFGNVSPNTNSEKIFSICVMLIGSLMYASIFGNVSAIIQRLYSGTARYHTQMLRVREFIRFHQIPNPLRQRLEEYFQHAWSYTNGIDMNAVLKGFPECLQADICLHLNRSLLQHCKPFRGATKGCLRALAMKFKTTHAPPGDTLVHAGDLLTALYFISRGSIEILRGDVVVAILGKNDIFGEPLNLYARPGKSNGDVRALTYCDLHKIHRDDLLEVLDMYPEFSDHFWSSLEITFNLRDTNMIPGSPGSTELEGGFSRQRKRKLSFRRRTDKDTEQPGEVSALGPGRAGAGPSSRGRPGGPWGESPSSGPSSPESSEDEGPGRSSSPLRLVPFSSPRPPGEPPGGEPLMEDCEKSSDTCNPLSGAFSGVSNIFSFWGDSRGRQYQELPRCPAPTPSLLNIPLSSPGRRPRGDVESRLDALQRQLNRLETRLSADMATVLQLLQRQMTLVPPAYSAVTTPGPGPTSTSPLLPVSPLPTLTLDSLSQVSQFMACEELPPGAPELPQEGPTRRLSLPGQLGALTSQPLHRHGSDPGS

COc1ccc(-c2n[nH]c(C)c2-c2ccccc2OC)c(O)c1
inactive: outcome [1] | outcome [2] | potentiation, less the hit threshold [5] -12.6% | activity over 3SD threshold [6] -44.6% | outcome [7] | outcome [8] | outcome [9] | outcome [10] | outcome [11] | outcome [12] | outcome [13] | outcome [14] | outcome [15] | outcome [16] | outcome [17] | outcome [18] | outcome [19] | outcome [20] | outcome [21] | outcome [22] | outcome [23]
active: activity increase over 3SD of controls [3] 28.7% | activation over 3SD threshold [4] 56.3%

COc1cc(CNCc2ccc(OC)c3ccccc23)cc(OC)c1OC
inactive: outcome [2]
active: Tl flux remaining, % of negative control (hits give low values) [1] 51%

Cc1ccc(C(=O)Nc2nnc(C3=COCCO3)o2)cc1C
active: activity increase over 3SD of controls [3] 50.1% | potentiation, less the hit threshold [5] 4.5% | inhibition [11] 66% | inhibition [12] 44% | inhibition [20] 42.2%
inactive: outcome [1] | outcome [2] | activation over 3SD threshold [4] -7.9% | activity over 3SD threshold [6] -30.3% | outcome [7] | outcome [8] | outcome [9] | outcome [10] | outcome [24] | outcome [13] | outcome [14] | outcome [16] | outcome [17] | outcome [18] | outcome [19] | outcome [21] | outcome [22] | outcome [23]

CN(c1ccccc1)S(=O)(=O)c1ccc(Cl)c(C(=O)OCC(=O)NCc2ccco2)c1
inactive: outcome [1] | outcome [2] | activity increase over 3SD of controls [3] -5.5% | activation over 3SD threshold [4] -28.3% | potentiation, less the hit threshold [5] -1.3% | activity over 3SD threshold [6] -38.2%

O=C(CCCN1CCc2[nH]c3ccc(F)cc3c2C1)c1ccc(F)cc1
active: Tl flux remaining, % of negative control (hits give low values) [1] 46% | inhibition [25] 69% | inhibition [27] 5.5%
inactive: outcome [2] | outcome [26]

CC1COc2ccccc2N1S(=O)(=O)c1ccccc1 (stereo unspecified)
inactive: outcome [2]
active: Tl flux remaining, % of negative control (hits give low values) [1] 60%
